The full ranking holds about 33,000 sequences; the median of “E-score (-0.5 to 0.5)” is about -0.011, and the highest 2% start at about 0.28. Only a selection was taken, and the highest values are over-represented in it overall.
These sequences were tested against T1, Gcr1 (UniProt P07261) (assay: PBM E-score (8-mer binding enrichment) (E-score (-0.5 to 0.5)); higher = stronger / more preferred TF binding). Settings: protein concentration: 100 nM; construct: GST-full length.
T1 sequence: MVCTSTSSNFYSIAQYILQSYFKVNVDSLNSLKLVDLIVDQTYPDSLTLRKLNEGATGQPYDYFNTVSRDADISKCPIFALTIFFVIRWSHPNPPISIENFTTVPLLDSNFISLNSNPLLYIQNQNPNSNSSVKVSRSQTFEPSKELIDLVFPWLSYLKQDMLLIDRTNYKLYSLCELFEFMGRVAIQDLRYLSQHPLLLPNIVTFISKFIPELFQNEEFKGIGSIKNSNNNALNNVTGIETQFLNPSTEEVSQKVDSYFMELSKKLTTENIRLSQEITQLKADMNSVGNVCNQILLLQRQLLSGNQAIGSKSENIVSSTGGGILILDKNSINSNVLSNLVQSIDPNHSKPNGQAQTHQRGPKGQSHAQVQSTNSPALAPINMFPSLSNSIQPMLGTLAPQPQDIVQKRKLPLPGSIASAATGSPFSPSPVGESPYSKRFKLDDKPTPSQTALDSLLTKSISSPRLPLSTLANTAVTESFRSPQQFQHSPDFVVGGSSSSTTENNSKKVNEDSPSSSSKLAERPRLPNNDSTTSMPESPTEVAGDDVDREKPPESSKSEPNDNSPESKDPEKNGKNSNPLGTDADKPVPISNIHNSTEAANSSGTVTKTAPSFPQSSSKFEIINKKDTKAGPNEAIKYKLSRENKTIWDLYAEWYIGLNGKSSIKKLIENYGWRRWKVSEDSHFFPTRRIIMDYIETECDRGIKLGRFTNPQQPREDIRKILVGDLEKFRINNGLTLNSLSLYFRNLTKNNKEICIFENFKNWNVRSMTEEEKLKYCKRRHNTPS
Method: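 Universal 'all 10-mer' protein binding microarrays (Agilent AMADID 015681) probed with GST-tagged S. cerevisiae TFs (full-length or DBD) made by in vitro transcription/translation (PURExpress), about 100-200 nM. Bound TF was detected with fluorescent anti-GST. Each ungapped 8-mer (which stands for itself and its reverse complement) is scored by the PBM enrichment score (E-score), a modified Wilcoxon-Mann-Whitney statistic from -0.5 to +0.5, computed with the Universal PBM Analysis Suite. Scale: above 0.35 generally sequence-specific binding.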

First: TACCCCGA
Second: GGACCGAA
The “PBM E-score” value of the first is lower: -0.036 for the first, 0.0294 for the second.

Going from AAATCGTT to TACAAAAA, the “PBM E-score” value rises from -0.0365 to 0.0752.

First: ACGAAGAT
Second: AAGAAGAT
The “PBM E-score” value of the first is lower: 0.00119 for the first, 0.338 for the second.

Going from TACAAGAA to CACAAGAA, the “PBM E-score” value falls from 0.379 to 0.275.

Going from AAGAAGAG to GTCGGCAA, the “PBM E-score” value falls from 0.237 to 0.0614.

Going from GGATCAAC to ACTCAATA, the “PBM E-score” value rises from -0.00409 to 0.156.

First: AATTTGGA
Second: ATTTTGGG
The “PBM E-score” value of the first is lower: 0.263 for the first, 0.274 for the second.

Compared with ATTTGGGG, CATTTGGA is lower in “PBM E-score” value: 0.23 for the first, 0.172 for the second.

Compared with GTTTTGGA, TATTTGGA is higher in “PBM E-score” value: 0.122 for the first, 0.313 for the second.

Going from GTTTGGGA to ATTTTGGA, the “PBM E-score” value rises from -0.0986 to 0.282.

First: ATTTGGGA
Second: AAGCTCCG
The “PBM E-score” value of the first is higher: 0.301 for the first, 0.00534 for the second.

Going from AACCAACA to CTTTGAGC, the “PBM E-score” value falls from 0.0425 to -0.149.

Going from GACCATCC to GCGCCCAA, the “PBM E-score” value rises from -0.0793 to 0.18.

First: GCGCCCAC
Second: ACGCCCGC
The “PBM E-score” value of the first is higher: 0.317 for the first, 0.105 for the second.

First: GCGCCCGC
Second: CCGCCCAC
The “PBM E-score” value of the first is higher: 0.315 for the first, 0.0451 for the second.

Compared with CCGCCCGC, TAAAGGTA is higher in “PBM E-score” value: -0.0787 for the first, -0.0155 for the second.

First: GTGCTACA
Second: CTAAACGA
The “PBM E-score” value of the first is lower: -0.119 for the first, -0.00769 for the second.

Compared with GGTTAACC, AATCTGGT is higher in “PBM E-score” value: -0.194 for the first, 0.281 for the second.

First: AATCTGGA
Second: AATCTGGC
The “PBM E-score” value of the first is higher: 0.257 for the first, 0.0826 for the second.

First: CGTTCCCC
Second: AACAAGTG
The “PBM E-score” value of the first is lower: -0.0544 for the first, 0.0405 for the second.

First: GATGCCAA
Second: GATGCCGA
The “PBM E-score” value of the first is higher: 0.351 for the first, 0.335 for the second.

Going from GATGCCAC to CATGCCGA, the “PBM E-score” value falls from 0.342 to 0.041.

Compared with AATGCCAA, AATGCCGA is lower in “PBM E-score” value: 0.042 for the first, -0.178 for the second.

Going from TATGCCAA to AATGCCAC, the “PBM E-score” value rises from -0.104 to -0.0507.

Compared with CATGCCAC, GTTCATAA is higher in “PBM E-score” value: -0.109 for the first, 0.0771 for the second.

First: CAGTGAGG
Second: GCCAGGTA
The “PBM E-score” value of the first is lower: -0.176 for the first, 0.0834 for the second.

Compared with CTCTGCGC, CCAGCAGC is higher in “PBM E-score” value: -0.22 for the first, 0.272 for the second.

First: GAAGCAGC
Second: GCAGCAGC
The “PBM E-score” value of the first is lower: 0.24 for the first, 0.307 for the second.

Going from ACAGCAGA to CAAGCAGC, the “PBM E-score” value rises from -0.0557 to 0.324.

Going from CACGCAGA to AACGCAGC, the “PBM E-score” value rises from -0.137 to 0.0364.

First: GCAGCAGA
Second: AAAGCAGC
The “PBM E-score” value of the first is lower: -0.135 for the first, -0.0508 for the second.

Compared with ACAGCAGC, CACGCAGC is higher in “PBM E-score” value: 0.288 for the first, 0.295 for the second.

Compared with ACAGCAGT, CGCGGCTC is higher in “PBM E-score” value: -0.0218 for the first, 0.117 for the second.

Going from CACTTGAG to ACCCTCCG, the “PBM E-score” value falls from 0.00447 to -0.333.

Going from GCCGCAGC to TAAGATCA, the “PBM E-score” value rises from 0.0591 to 0.157.

Going from CGATCGAC to GTATCGCA, the “PBM E-score” value rises from -0.154 to -0.00444.

First: CATACTTA
Second: AAAAAAGT
The “PBM E-score” value of the first is lower: 0.0988 for the first, 0.135 for the second.

Going from TGGCTGAA to CATCCAGA, the “PBM E-score” value rises from 0.0392 to 0.268.

First: TGAGCCCA
Second: CGAGCCAA
The “PBM E-score” value of the first is higher: 0.0335 for the first, -0.00353 for the second.

First: GGAGCCCC
Second: GGAGCCAC
The “PBM E-score” value of the first is lower: 0.265 for the first, 0.289 for the second.

First: GGAGCCCA
Second: AGAGCCAA
The “PBM E-score” value of the first is higher: 0.349 for the first, -0.13 for the second.

Compared with CGAGCCAC, GGAGCCAA is higher in “PBM E-score” value: -0.116 for the first, 0.33 for the second.

Going from AGAGCCAC to CCCAGTCC, the “PBM E-score” value falls from 0.13 to -0.0352.

First: AAGTTCAA
Second: CACGTGCC
The “PBM E-score” value of the first is higher: 0.0288 for the first, -0.121 for the second.

First: ATCGATCC
Second: CCTAGAGG
The “PBM E-score” value of the first is lower: -0.0388 for the first, 0.0618 for the second.

First: CAAGTTCG
Second: ACATTGCT
The “PBM E-score” value of the first is lower: -0.0211 for the first, 0.0699 for the second.

Going from GCATCTCA to TGGGCAAA, the “PBM E-score” value falls from 0.139 to -0.213.

Compared with AGCTTCCA, AGCTTCAA is lower in “PBM E-score” value: 0.458 for the first, 0.0987 for the second.

Going from CGCTTCAG to AGCTTCCC, the “PBM E-score” value rises from 0.0898 to 0.378.

Going from AGCTTCAG to AGCTTCGG, the “PBM E-score” value rises from -0.19 to 0.17.

Compared with TGCTTCCA, ACCTTCCC is lower in “PBM E-score” value: 0.146 for the first, -0.00014 for the second.

First: CGCTTCCG
Second: AGCTTCCG
The “PBM E-score” value of the first is lower: 0.291 for the first, 0.433 for the second.

Going from CCCTTCCG to AGCTTCGC, the “PBM E-score” value rises from -0.286 to 0.173.

Going from GATTAAGC to CAAAACGC, the “PBM E-score” value falls from 0.0627 to 0.025.

First: AAGCAAAA
Second: CCATCCGG
The “PBM E-score” value of the first is lower: -0.075 for the first, -0.0299 for the second.

First: CGCTTCCC
Second: CCCTTCCA
The “PBM E-score” value of the first is higher: 0.273 for the first, -0.0993 for the second.

Going from GGCTTCAC to GGCTTCCC, the “PBM E-score” value rises from -0.14 to 0.433.

Compared with CGCTTCCA, CGCTTCGA is lower in “PBM E-score” value: 0.351 for the first, -0.0778 for the second.

Compared with GTCAGGTA, GTTCTAAA is lower in “PBM E-score” value: 0.091 for the first, 0.0776 for the second.

Compared with CAGAATCC, CTATCGCC is lower in “PBM E-score” value: 0.161 for the first, -0.00847 for the second.

Going from GACAGGAA to GTCAGGAA, the “PBM E-score” value falls from 0.316 to 0.104.

Going from CACAGGAA to GACAGGAC, the “PBM E-score” value falls from 0.118 to 0.0783.

Going from ACCAGGAA to TACAGGTA, the “PBM E-score” value rises from 0.0492 to 0.0633.

First: AACAGGAG
Second: AACAGGAA
The “PBM E-score” value of the first is lower: -0.0445 for the first, 0.334 for the second.

Compared with AACAGGAC, AACAGGTA is higher in “PBM E-score” value: 0.162 for the first, 0.269 for the second.

First: TACAGGAA
Second: AACAGGAT
The “PBM E-score” value of the first is higher: 0.394 for the first, 0.318 for the second.

Going from CGGCTCAA to GCGGGCAA, the “PBM E-score” value falls from 0.00705 to -0.146.

Going from CACAAGGC to AACACCTT, the “PBM E-score” value rises from -0.161 to -0.0171.

First: AGTCCCGA
Second: CGCATAAA
The “PBM E-score” value of the first is lower: -0.15 for the first, 0.0544 for the second.

Going from ACGTTGCA to CACCGGAA, the “PBM E-score” value rises from -0.015 to 0.266.

First: AACCGGAA
Second: TACCGGAA
The “PBM E-score” value of the first is lower: 0.2 for the first, 0.341 for the second.

First: CTCGGGGC
Second: CTAAGGCC
The “PBM E-score” value of the first is lower: -0.101 for the first, 0.046 for the second.

Going from AGTTGAAT to CGGATGTC, the “PBM E-score” value rises from -0.0577 to 0.0736.

Going from GCCTTCTA to CGCTTCTA, the “PBM E-score” value rises from 0.131 to 0.259.

AGCTTCTA and GGCTTCTA are the same in “PBM E-score” value: 0.297 for the first, 0.297 for the second.

Compared with AGCTTCTC, AGCTTCTG is lower in “PBM E-score” value: 0.25 for the first, 0.245 for the second.

Compared with GCTCCGGA, CGAACTAC is lower in “PBM E-score” value: 0.121 for the first, 0.00469 for the second.

Going from AGGCCGCA to AGGCCGCG, the “PBM E-score” value rises from -0.0993 to 0.0497.

First: AGGCCGCC
Second: GCTGCCAC
The “PBM E-score” value of the first is lower: 0.292 for the first, 0.301 for the second.

Compared with CCTGCCTA, TCTGCCAA is lower in “PBM E-score” value: 0.00507 for the first, 0.00421 for the second.

Going from CCTGCCAC to GCTGCCTA, the “PBM E-score” value rises from 0.0404 to 0.305.

Going from ACTGCCAC to CCTGCGTA, the “PBM E-score” value falls from 0.101 to 0.0119.

Compared with ACTGCCTA, GCTGCCAA is higher in “PBM E-score” value: 0.0876 for the first, 0.31 for the second.

Compared with ACTGCCAA, ACTGCGTA is lower in “PBM E-score” value: 0.0668 for the first, 0.062 for the second.

First: GCTGCGTA
Second: TAGTCTGA
The “PBM E-score” value of the first is higher: 0.286 for the first, -0.0964 for the second.

Compared with TCCAAACA, AGATAACA is lower in “PBM E-score” value: 0.135 for the first, -0.0519 for the second.

— the supplement of paper PMC3334620
